Measured values from PubChem BioAssay (NCI).
Compounds without any hit were thinned out: in the full panel of roughly 79,000, 15% have a hit. A number with no mark means an inactive call. The source made the active and inactive calls. Cut-off read from the data, not from the text of the source: active = growth inhibition above about 70%; inactive = the rest.

Columns and labels:
[1] = NCI Yeast Anticancer Drug Screen. Data for the rad50 strain (AID 155);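 note: 0% = growth of vehicle-only cultures of the same strain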; conditions: S. cerevisiae rad50 strain growth inhibition, stronger effect = higher value
Method in brief: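 A DNA repair-deficient yeast mutant serves as the test organism; compound-induced growth inhibition is calculated against vehicle-treated cells.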

[2] = NCI Yeast Anticancer Drug Screen. Data for the mec2-1 strain (AID 157); conditions: S. cerevisiae mec2-1 strain, stronger effect = higher value
Method in brief: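 Test agents were screened against the mec2-1 yeast strain, with defined DNA repair or cell cycle alteration. Growth was scored as inhibition against vehicle-only controls.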

[3] = NCI Yeast Anticancer Drug Screen. Data for the sgs1 mgt1 strain (AID 161);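 note: 0% = growth of cultures given vehicle only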; conditions: S. cerevisiae sgs1 mgt1 strain, stronger effect = higher value
Method in brief: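 Test agents were incubated with a DNA-repair-mutant yeast strain. Growth was then read and compared against vehicle-treated controls.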

[4] = NCI Yeast Anticancer Drug Screen. Data for the cln2 rad14 strain (AID 165);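 note: 0% = growth equal to vehicle treated cultures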; conditions: S. cerevisiae cln2 rad14 strain, stronger effect = higher value
Method in brief: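 Growth of compound-exposed yeast (cln2 rad14 genotype) measured and expressed as inhibition relative to vehicle.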

[5] = NCI Yeast Anticancer Drug Screen. Data for the bub3 strain (AID 167); conditions: S. cerevisiae bub3 mutant strain, stronger effect = higher value
Method in brief: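 Inhibition values come from growth of compound-treated mutant yeast normalised to vehicle-treated controls.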

[6] = NCI Yeast Anticancer Drug Screen. Data for the mlh1 rad18 strain (AID 175); conditions: S. cerevisiae mlh1 rad18 strain growth inhibition, stronger effect = higher value
Method in brief: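 In this whole-cell yeast screen, a strain with altered DNA damage repair is challenged with compound, and its growth is measured against matched vehicle-treated controls.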

[7] = at 5.0 µM (retest, dose inferred, filed as 0.5)
[8] = at 50.0 µM (retest, dose inferred, filed as 5.0)

SMILES | growth inhibition [1, 7] | growth inhibition [1, 8] | growth inhibition ([1]; at 50.0 µM) | growth inhibition [2, 7] | growth inhibition [2, 8] | growth inhibition ([2]; at 50.0 µM) | growth inhibition [3, 7] | growth inhibition [3, 8] | growth inhibition ([3]; at 50.0 µM) | growth inhibition [4, 7] | growth inhibition [4, 8] | growth inhibition ([4]; at 50.0 µM) | growth inhibition [5, 7] | growth inhibition [5, 8] | growth inhibition ([5]; at 50.0 µM) | growth inhibition [6, 7] | growth inhibition [6, 8] | growth inhibition ([6]; at 50.0 µM)
COc1ccc(C(=O)C2OC2c2ccccc2)cc1 (configuration not stated) | -2% | 23% | 42.4% | -6% | 9% | 15.4% | -1% | 20% | 30% | -32% | 3% | 20.1% | 3% | 18% | 58.5% | 7% | 59% | 34.7%
CCOC(=O)c1cnn(-c2ccccc2)c1N | 62% | 98% (active) | 88.8% (active) | 26% | 99% (active) | 92.8% (active) | 18% | 98% (active) | 89.4% (active) | 15% | 97% (active) | 86.6% (active) | 63% | 98% (active) | 90.2% (active) | 23% | 98% (active) | 88.2% (active)
CCCC(C)(O)C(C)CC (configuration not stated) | 2% | 5% | 19.1% | 0% | -1% | 9.3% | -1% | 0% | -0.85% | -3% | -8% | -6.9% | -3% | 8% | 2.45% | -2% | 0% | 7.7%
O=C(Cc1ccccc1)c1ccccc1C(=O)NNc1ccccc1 | 7% | 18% | 49% | -5% | 6% | -6.4% | -4% | -2% | -8% | 4% | 61% | -51.9% | 43% | 96% (active) | 26.2% | 5% | 22% | -0.75%
Cc1nn(C)c2ccc3ccccc3c(=O)c12 | 9% | 66% | 88.5% (active) | -1% | 44% | 45% | 2% | 50% | 42.6% | 18% | 47% | 29.4% | -6% | 26% | 32.6% | 11% | 81% (active) | 76% (active)
CC(C)=CC1C(COC(=O)CCl)C1(C)C (configuration not stated) | -6% | 8% | 1.85% | 3% | 0% | 44.8% | -2% | 3% | -12.3% | 0% | -11% | -29.4% | 2% | -5% | 36.1% | -2% | 5% | -23.6%
CC(C)c1ccc(O)c(Cc2cc(C(C)C)ccc2O)c1 | 42% | 98% (active) | 98.2% (active) | 23% | 98% (active) | 98.3% (active) | 20% | 99% (active) | 96.7% (active) | 20% | 98% (active) | 97.1% (active) | 20% | 99% (active) | 98.6% (active) | 64% | 98% (active) | 97.5% (active)
CC(C(=O)c1ccc(Cl)cc1)C1OC(=O)C(Cl)=C1Cl (configuration not stated) | 43% | 54% | 90.8% (active) | 37% | 51% | 93.4% (active) | 43% | 70% (active) | 92.9% (active) | 32% | 43% | 87.7% (active) | 40% | 72% (active) | 91.5% (active) | 56% | 71% (active) | 91.7% (active)
Cc1c(O)ccc2c1OCC(c1ccc(Cl)cc1)C2 (configuration not stated) | -19% | 72% (active) | 87.9% (active) | 0% | 13% | 70.2% (active) | -7% | 21% | 72.8% (active) | 10% | 39% | 78.5% (active) | 32% | 85% (active) | 92.9% (active) | -10% | 43% | 94.2% (active)
O=C1C(Cl)=C(c2ccccc2)C1Cl (configuration not stated) | 97% (active) | 100% (active) | 99.2% (active) | 98% (active) | 99% (active) | 99.5% (active) | 99% (active) | 100% (active) | 99.7% (active) | 98% (active) | 99% (active) | 99.5% (active) | 96% (active) | 99% (active) | 99.5% (active) | 99% (active) | 99% (active) | 99.2% (active)
O=C(Nc1ccc(NC(=O)Nc2cc(C(=O)Nc3ccc(C4=NCCN4)cc3)ccc2C(=O)Nc2ccc(C3=NCCN3)cc2)cc1)Nc1cc(C(=O)Nc2ccc(C3=NCCN3)cc2)ccc1C(=O)Nc1ccc(C2=NCCN2)cc1 | 7% | -4% | 95.5% (active) | 0% | -6% | 94.5% (active) | 2% | -3% | 95.9% (active) | -1% | 1% | 95% (active) | 2% | 16% | 97% (active) | 7% | -2% | 96.5% (active)
N=C(N)Cc1ccc(NC(=O)c2ccc(C(=O)Nc3ccc(CC(=N)N)cc3)cc2)cc1 | 3% | -8% | 21.4% | 2% | 14% | 34.2% | -11% | -21% | 78.4% (active) | -7% | -16% | 14.7% | -3% | -11% | 56.3% | 2% | -49% | 27.9%
COc1c([N+](=O)[O-])cc(-c2ccccc2)cc1[N+](=O)[O-] | -4% | 89% (active) | 69.9% | 10% | 98% (active) | 65.3% | 14% | 93% (active) | 77.8% (active) | -2% | 58% | 67.5% | 5% | 63% | 74.2% (active) | 26% | 96% (active) | 83.2% (active)
O=c1c2ccccc2c2ccccc2c(=O)n1-c1cc2c3ccccc3ccc2c2ccccc12 | 12% | 16% | -16.2% | -11% | 9% | -12.8% | -4% | 9% | -2.4% | -11% | -10% | 68.2% | -12% | -5% | -66.5% | 5% | 9% | 37.8%
CCC1(CC(=O)O)OCCc2c1[nH]c1c(C)c(Cl)ccc21 (configuration not stated) | 10% | 99% (active) | 95.7% (active) | 1% | 99% (active) | 98.1% (active) | 2% | 97% (active) | 97.8% (active) | -2% | 96% (active) | 97.2% (active) | -4% | 96% (active) | 95.8% (active) | -1% | 97% (active) | 97.5% (active)
CC1(C)[C@@H]2CC[C@]1(C)[C@@H](OC(=O)CSC#N)C2 | 92% (active) | 99% (active) | 99.4% (active) | 74% (active) | 100% (active) | 99.6% (active) | 98% (active) | 100% (active) | 99.3% (active) | 24% | 99% (active) | 98.8% (active) | 95% (active) | 100% (active) | 99.6% (active) | 75% (active) | 99% (active) | 99.2% (active)
N#Cc1sc2c(c1OC(=O)c1ccc(Cl)cc1)c(=O)n(-c1ccccc1)c(=S)n2-c1ccccc1 | -4% | -16% | 1.5% | 5% | -24% | 2.4% | -3% | 0% | -0.45% | 5% | 6% | 34.5% | -3% | 2% | 4.95% | -2% | 1% | -7.35%
O=C1c2ccccc2C(=O)c2sc(Nc3ccc(Cl)c(Cl)c3)nc21 | 89% (active) | 98% (active) | 90% (active) | 86% (active) | 98% (active) | 92.8% (active) | 99% (active) | 98% (active) | 93.2% (active) | 68% | 98% (active) | 88% (active) | 99% (active) | 97% (active) | 91.2% (active) | 91% (active) | 97% (active) | 91.3% (active)
O=CC(O)C(O)C(O)C(O)C(=O)NCCCCCCCCCCCCNC(=O)C(O)C(O)C(O)C(O)C=O (configuration not stated) | 19% | 22% | 16.4% | 20% | 27% | 12.2% | -20% | -28% | 21.9% | -2% | 18% | 25.2% | -4% | 10% | -6.7% | 20% | 23% | -20.6%
